Screening results (PubChem BioAssay)
Most compounds without a hit are left out; they make up all but 6.2% or so of the library.
H9c2 protect – cardioprotection against H2O2-induced cell death, primary screen, uHTS, H9c2 cells, ATPLite luminescence | hit rate 0.63% among 360,000 | protection from H2O2 cell death, % at 20 µM | H9c2 cardiomyocytes, H2O2 injury protection, 2 h | AID 588492, 2011;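 active means compounds giving at least 50% protection of heart cells from peroxide-induced death in the single-dose screen, raw or plate-pattern-corrected value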;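 further: 0% = DMSO wells with peroxide and 100% = DMSO wells without peroxide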
Mot1-301 SUMO – yeast Mot1-301 growth rescue at high temperature, primary screen, SUMOylation pathway inhibitor project, S. cerevisiae, ATP luminescence, 38.5C; S. cerevisiae Mot1-301 growth rescue; percent above DMSO median, 100 means doubled; growth rescue, % at 18.8 µM; hit rate 1% among 320,000;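 active means every valid replicate shows activation above 250% relative to neutral control wells; inactive means the rest, any valid replicate at or below 250%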;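 further: OY570 slx delta 5 strain wells were the positive control but not used for scaling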
AI-2 QS mod – Vibrio harveyi AI-2 quorum sensing modulators, primary screen, JMH597 strain, luminescence/OD600 ratio; Vibrio harveyi JMH597 AI-2 luminescence/OD600 ratio, 9 h; stronger effect = lower value; strain lacks LuxN and CqsS sensors; 0 = neutral-control median; activity change, % at 7.5 µM; hit rate 0.4% among 300,000; in the data active means activity change below about -75%, passing the limit was not always enough;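 further: luminescence divided by OD600 gain over 9 h not by final OD600 alone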
AHR activator – AHR activators, primary screen, cell-based, luminescence, luciferase reporter, human; Aryl hydrocarbon receptor (Homo sapiens), P35869; AHR-responsive luciferase reporter cells; activation, % at 5 µM; hit rate 2.5% among 320,000; AID 2796, 2010; in the data active means activation above about 47%;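 further: 0% = vehicle wells and 100% = reference agonist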
Target sequence (P35869 whole entry, looked up): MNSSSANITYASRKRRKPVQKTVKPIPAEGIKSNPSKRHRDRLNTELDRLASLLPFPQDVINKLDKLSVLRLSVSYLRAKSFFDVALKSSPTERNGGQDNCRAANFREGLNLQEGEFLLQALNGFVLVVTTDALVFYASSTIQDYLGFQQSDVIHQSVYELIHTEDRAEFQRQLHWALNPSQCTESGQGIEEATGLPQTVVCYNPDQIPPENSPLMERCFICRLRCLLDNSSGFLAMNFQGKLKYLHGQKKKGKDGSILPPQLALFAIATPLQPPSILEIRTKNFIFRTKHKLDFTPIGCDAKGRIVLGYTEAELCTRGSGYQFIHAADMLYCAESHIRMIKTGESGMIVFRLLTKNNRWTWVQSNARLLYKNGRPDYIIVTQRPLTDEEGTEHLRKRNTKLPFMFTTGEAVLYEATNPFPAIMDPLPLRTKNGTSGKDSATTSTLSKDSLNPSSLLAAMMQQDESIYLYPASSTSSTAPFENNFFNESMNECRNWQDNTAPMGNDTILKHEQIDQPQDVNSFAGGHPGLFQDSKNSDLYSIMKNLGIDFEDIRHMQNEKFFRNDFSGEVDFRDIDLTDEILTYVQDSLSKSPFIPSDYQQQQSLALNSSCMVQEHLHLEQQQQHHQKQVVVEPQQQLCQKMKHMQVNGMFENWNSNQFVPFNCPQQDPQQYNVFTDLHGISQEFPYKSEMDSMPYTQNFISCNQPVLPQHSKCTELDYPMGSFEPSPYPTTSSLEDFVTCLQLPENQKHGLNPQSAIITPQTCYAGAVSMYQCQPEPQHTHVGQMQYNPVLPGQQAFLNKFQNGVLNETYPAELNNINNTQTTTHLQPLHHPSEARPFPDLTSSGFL
NTR1 ag – agonists of human NTR1, primary screen, imaging, U2OS cells, beta-arrestin-GFP, high content; activation, % at 20 µM; AID 493036, 2011; hit rate 0.17% among 330,000; NTR1-U2OS beta-arrestin-GFP spot imaging, agonist mode;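 active means activation at or above 40% of the spot to cytoplasm intensity ratio, with at least 20 cells analyzed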;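 further: 0% = DMSO without peptide and 100% = 100 nM NTR1 peptide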
GRIN3A LBD mod – binders of NR3A ligand-binding domain, primary screen, biophysical, differential scanning fluorimetry, uHTS; Glutamate receptor ionotropic, NMDA 3A (GRIN3A) ligand-binding domain; NR3A LBD differential scanning fluorimetry, Tm shift; 0% = protein alone, 100% = glycine-bound protein; Tm shift relative to glycine control, % at 25 µM; hit rate 2.5% among 340,000; AID 1259313, 2017;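 active means melting temperature shift of at least 10% of the positive control shift, at one fixed dose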
Numbers without * were called inactive.

Screening O=C1Nc2cc(C(F)(F)F)ccc2N2CCCCC12 (stereo unspecified) returned H9c2 protect 0, Mot1-301 SUMO -28, AI-2 QS mod -4, AHR activator 74*, NTR1 ag -1 and GRIN3A LBD mod 0.
For CCOc1ccc(S(=O)(=O)N2CCC(C(=O)N3CCN(C)CC3)CC2)cc1Cl the results were H9c2 protect -2, Mot1-301 SUMO 5, AI-2 QS mod 18, AHR activator 1, NTR1 ag 3 and GRIN3A LBD mod -1.
Cn1c(NCc2ccco2)nc2c1c(=O)n(Cc1ccc(Br)cc1)c(=O)n2C was read as H9c2 protect 32, Mot1-301 SUMO -7, AI-2 QS mod -1, AHR activator -1, NTR1 ag 7 and GRIN3A LBD mod -17.
`O=C(N/N=C/c1ccccn1)c1ccc(NC(=O)c2cccc([N+](=O)[O-])c2)cc1` gave H9c2 protect 69*, Mot1-301 SUMO 1, AI-2 QS mod 53, AHR activator 3, NTR1 ag 1 and GRIN3A LBD mod 2.
COc1ccc(C(=O)N/N=C(\c2ccccc2)c2ccccn2)cc1 was read as H9c2 protect 60*, Mot1-301 SUMO 4, AI-2 QS mod 47, AHR activator 15 and GRIN3A LBD mod 0.
FC(F)Sc1ccc(NC(=S)NCC2CCCCC2)cc1 was read as H9c2 protect -15, Mot1-301 SUMO -1, AI-2 QS mod 7, AHR activator 7, NTR1 ag 8 and GRIN3A LBD mod 31*.
O=C(CCCCC(=O)NN=Cc1ccc(Cl)cc1)NN=Cc1ccc(Cl)cc1 was read as H9c2 protect -3 and GRIN3A LBD mod -2.
Screening CCOc1ccc(CCNC(=O)C2CCCN(c3nnc(-n4cccc4)s3)C2)cc1OCC (stereo unspecified) returned H9c2 protect 13, Mot1-301 SUMO 17, AI-2 QS mod 26, AHR activator 1, NTR1 ag 1 and GRIN3A LBD mod 39*.
Screening CC(=O)c1cccc(NC(=O)c2ccc(NC(=O)CCS(=O)(=O)c3cccs3)cc2)c1 returned H9c2 protect 18, Mot1-301 SUMO 1, AI-2 QS mod 27, AHR activator 4, NTR1 ag 0 and GRIN3A LBD mod 7.
Screening Cc1ccsc1C(=O)N1CCC1(C)C(=O)NS(=O)(=O)c1ccc(C#N)cc1 (stereo unspecified) returned H9c2 protect 10.
For O=C(/C=C/c1cccs1)NC(=S)Nc1ccccc1 the results were H9c2 protect -8, Mot1-301 SUMO 29, AI-2 QS mod -77*, AHR activator 9, NTR1 ag 11 and GRIN3A LBD mod -7.
For COc1ccc2c(CN3CCN(C(C)=O)CC3)cc(=O)oc2c1 the results were H9c2 protect 3.
Screening Cn1c2ccccc2c2cc(/C=N/NC(=O)c3cc(O)ccc3O)ccc21 returned H9c2 protect 53*, Mot1-301 SUMO -8, AI-2 QS mod -47, AHR activator 6, NTR1 ag 9 and GRIN3A LBD mod 26*.
`O=C(Nc1ccc(Oc2ccccc2)cc1)C1CCN(c2ncccn2)CC1` gave H9c2 protect 0, Mot1-301 SUMO -9, AI-2 QS mod -3, AHR activator -2, NTR1 ag -3 and GRIN3A LBD mod -2.
FC(F)C(F)(F)Oc1cccc(-c2n[nH]c(=S)n2Cc2ccccc2)c1 was read as H9c2 protect -5, NTR1 ag 1 and GRIN3A LBD mod 21*.
COc1cc2cc3c(N)c(C(=O)Nc4sc(C)c(C)c4C#N)sc3nc2cc1OC was read as H9c2 protect 21, Mot1-301 SUMO -4, AI-2 QS mod -1, AHR activator 4, NTR1 ag -1 and GRIN3A LBD mod 19*.
